The list is not random: actives were taken first. Their share in the collection is about 2.3%.
Coupling enz: qHTS Assay for Inhibitors of Fructose-1,6-bisphosphate Aldolase from Giardia Lamblia: Coupling assay counterscreen. coupling enzyme system counterscreen, AmpLite Red fluorescence. activity change, negative = inhibition, % at 58.2 µM, hits read low. 0.67% of 290,000 active. AID 2472, 2010; in the data active = activity change below about -30%
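Compounds tested against the coupling enzymes alone at 57.5 uM final; readout was AmpLite Red fluorescence (525/598 nm) after 20 min at RT.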
Tau fibril ThT: qHTS for Inhibitors of Tau Fibril Formation, Thioflavin T Binding. Microtubule-associated protein tau (Homo sapiens), P10636. recombinant tau K18 P301L, heparin-induced fibrillization, ThT fluorescence. Potency, µM (doses to about 57.4 µM), usual class: inhibitors. 2.1% of 270,000 active. AID 1460, 2008; note: nearly all actives have a fitted effect of over 55% in size
Target sequence (P10636 561-689 P618L limits assumed): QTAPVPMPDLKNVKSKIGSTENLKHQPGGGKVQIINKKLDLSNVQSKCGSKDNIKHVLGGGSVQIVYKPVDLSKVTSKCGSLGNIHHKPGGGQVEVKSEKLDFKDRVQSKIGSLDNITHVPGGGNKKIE
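Using a mix of unlabeled (15 uM) and Alexa 594-labeled (0.24 uM) tau K18 P301L, heparin-triggered fibrillization over 6 hr at 37 C was scored by ThT fluorescence.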
Tau fluor counter: Counterscreen qHTS for Inhibitors of Tau Fibril Formation, Fluorescence Polarization; Potency, µM (titrated, usually from 57.7 µM); AID 1463, 2008; 0.93% of 280,000 active; tau K18 P301L Alexa594 fluorescence, heparin fibrillization; note: nearly all actives have a fitted effect of over 55% in size
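Human tau K18 P301L (15 uM unlabeled, 0.24 uM Alexa 594-labeled) in 100 mM sodium acetate pH 7 with 20 uM heparin, 6 hr at 37 C. ThT 30 uM added, 1 hr ambient; Alexa 594 FP and total fluorescence read at 555/632 nm.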
USP1-UAF1 inh: Inhibitors of USP1/UAF1: Primary Screen | 0.23% of 390,000 active | Potency, µM (highest dose often 57.1 µM), most hits filed as inhibitors | Ubiquitin carboxyl-terminal hydrolase 1 (Homo sapiens), O94782 | recombinant USP1/UAF1, Ub-Rhodamine cleavage fluorescence | AID 743255, 2014; note: nearly all actives have a fitted effect of over 60% in size
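Step one: compound is pinned into 1nM USP1/UAF1 in HEPES pH 7.8 buffer with TCEP. Step two: 15 min room-temperature incubation. Step three: Ub-Rho (150nM final) starts cleavage, tracked by fluorescence over six one-minute reads.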
Tau fibril FP: qHTS for Inhibitors of Tau Fibril Formation, Fluorescence Polarization; 0.39% of 280,000 active; Potency, µM (titrated, usually from 57.7 µM), actives largely listed as inhibitors; Microtubule-associated protein tau (Homo sapiens), P10636; K18 P301L tau heparin fibrillization, Alexa594 FP, 6 h; note: nearly all actives have a fitted effect of over 55% in size
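Compound effects on tau fibrillization are measured by Alexa 594 fluorescence polarization (ex 555, em 632 nm). K18 P301L tau is used at 15 uM with 0.24 uM labeled tracer, and 20 uM heparin induces aggregation over 6 hr at 37 C.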
A number is an active result; – = inactive; ? = inconclusive; · = not tested or not shown; ! = not confirmed by another sample; [ ] = dose if it differs, or a comment. Unless noted, calls come from the whole dose curve; as a rule, active = well fitted curve in the direction sought with a large enough effect; inconclusive = small, poorly fitted or top-dose-only effect, or another doubt; inactive = no such curve, though single readings can be large; an effect the other way counts as inactive or inconclusive.

SMILES | Coupling enz | Tau fibril ThT | Tau fluor counter | USP1-UAF1 inh | Tau fibril FP
CC(=O)N1CCc2cc(CNS(=O)(=O)c3ccc(C(C)(C)C)cc3)ccc21 | · | – | – | – | –
CCN(CC)c1ccc(/C=N/NC(=O)c2ccco2)c(O)c1 | – | ? | ? | – | –
CCNc1nc(NC(C)(C)C)nc(Oc2ccc(=O)n(-c3ccccc3)n2)n1 | – | – | – | – | –
O=C(/C=C/c1ccc2c(c1)OCO2)NC1CCCC1 | – | · | · | – | ·
CN1CCc2c(sc3c2C(=O)NC(c2ccc(OC(=O)c4ccc(C(C)(C)C)cc4)cc2)N3)C1 (stereo not drawn) | · | ? | – | 31.6µM | –
COc1ccc(Nc2nc(-c3ccc(OC)cc3)cs2)cc1 | – | ? | ? | – | –
COc1cc(-c2nc(Cn3nnc(C(=O)Nc4ccccc4)c3C)c(C)o2)cc(OC)c1OC | · | ? | – | – | –
CSc1nnc(-c2ccccc2N=Cc2c(C)[nH]n(-c3ccc4ccccc4c3)c2=O)c(=O)[nH]1 | – | 22µM | – | – | –
O=C(Nc1nccc(-c2cccs2)n1)c1ccccc1Cl | – | – | – | – | –
Cc1[nH]n2c(=O)cc(-c3ccc([N+](=O)[O-])cc3)nc2c1-c1ccccc1 | · | · | · | – | ·
Cc1ccc(NS(=O)(=O)c2cc(NC(=O)c3ccc4c(c3)NC(=O)CS4)ccc2Cl)c(C)c1 | – | – | ? | – | 25.1µM
O=C(Nc1ccc(Nc2ccccc2)cc1)C(Cl)(Cl)Cl | – | ? | 7.94µM[quencher] | – | –
O=C1c2ccccc2-c2onc3c(NCCO)cc(NC4CCCCC4)c1c23 | · | 7.94µM | 11.2µM[quencher] | ? | ?
CN(C)c1cc[n+](CC(=O)Nc2ccccc2C(F)(F)F)cc1 | – | · | · | – | ·
COc1ccc(-c2nc(SCC(=O)NC3CCCC3)c(-c3ccc(OC)cc3)[nH]2)cc1 | – | ? | 13µM![quencher] | ? | –
O=C1C(NS(=O)(=O)c2cccs2)=C(N2CCN(Cc3ccccc3)CC2)C(=O)c2ccccc21 | – | 16µM | ? | ? | –
COc1ccc(/C=C2/SC(c3ccc(C)cc3)=NC2=O)cc1OC | – | 14µM | ? | ? | ?
CCOC(=O)c1sc(NC(=O)Nc2ccccc2Cl)cc1C | – | – | 8.9µM[quencher] | – | ?
Cc1cc(N2CCOCC2)nc2ccc(NC(=S)N3CCCCC3C)cc12 (stereo not drawn) | – | 11µM | 16µM[quencher] | – | –
CC(C)N1CC=C2C(C#N)=C(N)C(C#N)(C#N)C(c3ccccc3)C2C1 (stereo not drawn) | – | ? | – | ? | ?
COc1cccc(Nc2ncc3nc(CCc4ccccc4)c(=O)n(C)c3n2)c1 | – | · | · | · | ·
Cc1ccc(-c2cc(N)n(-c3ccccc3)n2)cc1 | – | ? | – | – | –
C(=NN=C(NN=Cc1cccs1)NN=Cc1cccs1)c1cccs1 | · | · | · | – | ·
Cc1ccc(P(=O)(CSC(=N)N)c2ccc(C)cc2)cc1 | – | 13µM | – | – | ?
Cc1cccc2c(N=Nc3ccc(S(=O)(=O)Nc4cccc(Cl)c4)cc3[N+](=O)[O-])c(O)[nH]c12 | – | ? | 5.6µM[quencher] | – | –
SMILES | Coupling enz | Tau fibril ThT | Tau fluor counter | USP1-UAF1 inh | Tau fibril FP
CC(=O)c1ccc(NC(=O)Nc2sc3nc4n(c(=O)c3c2C)CCC(C)CC4)cc1 (stereo not drawn) | · | ? | 12.6µM[quencher] | – | ?
Cc1ccc(C2=Nc3ccccc3N=C(C(Cl)Cl)C2)cc1 | – | ? | – | – | –
COc1cc([C@@H]2c3cc4c(cc3[C@@H](OC3OC5COC(C)OC5C(O)C3O)[C@H]3COC(=O)[C@H]23)OCO4)cc(OC)c1O (stereo partly drawn) | · | – | – | · | –
CCSc1nnc(NC(=O)CSc2nc3c(cc2C#N)CCCC3)s1 | – | 2.8µM | ? | – | –
CCOc1ccc(Nc2cc(C)nc3nc(Cc4ccc(Cl)cc4)nn23)cc1 | · | – | – | – | –
O=[N+]([O-])c1ccc(O)c2cccnc12 | – | ? | – | – | –
CCOc1ccc(NC(=O)Cn2ccn(-c3ccc(F)c(F)c3)c(=O)c2=O)cc1 | · | – | – | – | –
Cc1ccc(CCNS(=O)(=O)c2ccc3c(c2)CC(C)N3C(=O)C2CCC2)cc1 (stereo not drawn) | · | – | – | – | –
O=c1cccccc1NN=C1CCCCC1 | – | · | – | – | –
O=C(N/N=C/c1c[nH]c2ccccc12)c1cc(-c2ccc(-c3ccccc3)cc2)n[nH]1 | – | ? | 13µM[quencher] | – | –
CCOC(=O)c1c(C)sc(-c2c(-c3ccc4c(c3)OCCO4)[nH]c3c2c(=O)n(C)c(=O)n3C)c1O | · | – | ? | 15.8µM | ?
COc1ccc(NC(=O)/C(Cl)=C(/Cl)S(=O)Cc2ccccc2)cn1 (stereo not drawn) | – | ? | – | – | ?
C=CCOc1ccc2c(c1)C(=NO)c1cc(OCC=C)ccc1-2 | – | 7.94µM | ? | ? | ?
CN=C(c1ccc(C)cc1)n1c(=S)nc(-c2ccc(C)cc2)n(C)c1=S | – | ? | – | – | –
CCOc1c(C)cnc2c1c(=O)n(Cc1c(F)cccc1Cl)c(=O)n2C | – | · | · | – | ·
O=C1CSC(=S)N1/N=C/c1c(F)cccc1F | – | · | · | – | ·
CCN(CC)C(=O)Cn1c(C)c(/C=C/c2cc[n+](C)cc2)c2ccccc21 | – | · | · | 25µM | ·
CCC1C/C(=C\c2cc(OC)c(OC)cc2OC)C(=O)/C(=C/c2cc(OC)c(OC)cc2OC)C1 (stereo not drawn) | – | · | · | ? | ·
COc1cccc(C2=CC(c3ccc(N(C)C)cc3)n3ncnc3N2)c1 (stereo not drawn) | -35 | – | ? | · | –
CC(C)(CNC(=O)CNC(=O)c1ccccc1F)N1CCOCC1 | · | · | · | – | ·
COC1=C(Br)C(=O)c2ncccc2C1=O | · | · | · | 0.891µM | ·
Cc1[nH]n(-c2ccc([N+](=O)[O-])cc2)c(=O)c1C=NCCc1c(C)[nH]c2ccccc12 | – | ? | 22µM[quencher] | – | ?
COC(=O)CCC(=O)OC1(C)C(=O)C=C2C=C(C3CC3)N(CC(C)C)C=C2C1=O (stereo not drawn) | -45 | –[11.5 µM] | –[11.6 µM] | · | –[11.6 µM]
CCOC(=O)CSc1c(-c2cccs2)[nH]c2ccccc12 | – | ? | 8.9µM[quencher] | ? | ?
Cc1ccccc1C(=O)NCCNC(=O)c1ccco1 | – | · | · | – | ·
CC(C)C[C@H](NC(=O)c1[nH]cnc1C(=O)Nc1ccccc1)C(=O)OC(C)(C)C | – | – | ? | ? | 22µM
